This excerpt belongs to a sample that is enriched for hits.
EZH2 inh: inhibitors of human EZH2/PRC2 methyltransferase; Q15910; PRC2 H3K27 methylation, DELFIA TRF, 1 h; inhibition, % at 12.5 µM; 57,000 compounds, 0.35% hits; AID 651548;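 active = mean inhibition of replicates at least 50% and every single replicate also reaching 50%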;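 note: dimethyl H3K27 on biotinylated H3 21-44 peptide detected by antibody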
Target sequence (Q15910 whole entry, looked up): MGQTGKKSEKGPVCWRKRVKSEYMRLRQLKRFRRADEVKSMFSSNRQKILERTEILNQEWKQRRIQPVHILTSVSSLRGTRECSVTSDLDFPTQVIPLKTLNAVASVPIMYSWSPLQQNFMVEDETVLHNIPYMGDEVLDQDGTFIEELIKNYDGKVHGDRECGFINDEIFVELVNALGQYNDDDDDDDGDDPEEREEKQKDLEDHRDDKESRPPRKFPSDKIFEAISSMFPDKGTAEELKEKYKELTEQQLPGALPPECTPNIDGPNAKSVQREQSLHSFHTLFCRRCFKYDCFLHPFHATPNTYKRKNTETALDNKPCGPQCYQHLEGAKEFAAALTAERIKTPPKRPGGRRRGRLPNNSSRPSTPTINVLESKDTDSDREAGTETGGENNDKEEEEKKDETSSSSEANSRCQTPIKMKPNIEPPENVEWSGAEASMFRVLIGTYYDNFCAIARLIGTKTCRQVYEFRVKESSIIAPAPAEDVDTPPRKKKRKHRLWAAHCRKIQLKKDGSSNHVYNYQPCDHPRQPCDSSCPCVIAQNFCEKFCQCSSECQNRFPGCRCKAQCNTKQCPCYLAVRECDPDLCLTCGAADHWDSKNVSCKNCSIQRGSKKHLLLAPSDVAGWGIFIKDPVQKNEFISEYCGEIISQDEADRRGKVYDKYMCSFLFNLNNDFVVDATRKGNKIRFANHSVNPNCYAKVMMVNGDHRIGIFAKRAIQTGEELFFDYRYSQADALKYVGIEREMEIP
A number is an active result; - = inactive.

SMILES	EZH2 inh
COc1ccc(NC(=O)CSc2n[nH]c(N)n2)cc1Cl	-
O=C(CC(Sc1ccc(Cl)cc1)c1ccc(Cl)cc1)C1CC1 (centres undefined)	53.4
CC(C)C#Cc1cnc2c(c1)C(=O)N([C@@H](C)CO)C[C@@H](C)[C@H](CN(C)C(=O)c1ccc3c(c1)OCO3)O2	-
Cc1ccc(S(=O)(=O)Nc2cccc3cccnc23)c([N+](=O)[O-])c1	-
COc1ccc(C#Cc2ccc3c(c2)[C@]2(C(=O)N3)[C@H](C(=O)N3CCN(c4ncccn4)CC3)[C@H]3C(=O)O[C@H](c4ccccc4)[C@H](c4ccccc4)N3[C@@H]2c2ccc(OCCO)cc2)cc1	-
COC(=O)C1=COC(O[C@@H]2O[C@H](CO)[C@@H](O)[C@H](O)[C@H]2O)[C@@H]2[C@@](C)(O)[C@@H](OC(=O)/C=C\c3ccccc3)C[C@]12O (some centres undefined)	-
COc1cccc2c1C(=O)CC(c1ccccc1)O2 (centres undefined)	-
O=C(CNS(=O)(=O)c1ccccc1)Nc1ccc(Cl)c(C(F)(F)F)c1	-
O=C1c2cccc3cccc(c23)N1Cc1ccc(F)cc1Cl	60
CCCNC(=O)Nc1ccc2c(c1)OC[C@@H](C)N(Cc1ccccn1)C[C@H](C)[C@H](OC)CN(C)C2=O	-
COCC(=O)N(C)C[C@H]1Oc2ncc(C#CC3(O)CCCC3)cc2C(=O)N([C@H](C)CO)C[C@@H]1C	-
COc1ccc(C(=O)Nc2ccc(CN3C(=O)[C@]4(O[C@H](CC(=O)N5Cc6ccccc6C[C@H]5CO)[C@@H]([Si](C)(C)c5ccc(OC)cc5)[C@@H]4C)c4ccccc43)cc2)cc1	-
O=C(CCCCC(=O)N/N=C/c1ccc(-c2ccccc2)c(F)c1)NO	-
COCCNC(=O)C[C@@H]1C[C@H]2c3cc(NC(=O)NC4CCCCC4)ccc3O[C@H]2[C@H](CO)O1	-
COc1ccc(C2CC(=O)c3c(O)cc(O[C@@H]4O[C@H](CO[C@@H]5O[C@@H](C)[C@H](O)[C@@H](O)[C@H]5O)[C@@H](O)[C@H](O)[C@H]4O)cc3O2)cc1 (some centres undefined)	-
O=C(O)c1cccc(CSc2nc(-c3ccc(Cl)cc3)cc(C(F)(F)F)n2)c1	50
O=C(Nc1ccccc1C(=O)NCc1ccco1)c1ccc(-c2ccccc2)cc1	-
O=C(N[C@@H]1CC[C@@H](CCn2cc(-c3ccccn3)nn2)O[C@@H]1CO)c1ccc(F)cc1	-
C/C=C/[C@H](CC(=O)N1Cc2ccccc2C[C@H]1CO)[Si](C)(C)c1ccc(OC)cc1	57
C[C@@H]1O[C@@H](OC[C@H]2O[C@@H](OCCc3ccccc3)[C@H](O)[C@@H](O)[C@@H]2O)[C@H](O)[C@H](O)[C@H]1O	52.0
COc1ccc([Si](C)(C)[C@@H]2[C@@H](CC(=O)N3Cc4ccccc4C[C@H]3CO)O[C@]3(C(=O)N(C)c4c(Br)cc(C)cc43)[C@H]2C)cc1	-
Cc1cc(NC(=O)CSc2nc3ccccc3[nH]2)ccc1Br	-
CCCC#Cc1cnc2c(c1)C(=O)N([C@H](C)CO)C[C@H](C)[C@@H](CN(C)C(=O)CN1CCOCC1)O2	-
COC(=O)c1ccccc1NC(=O)Cn1c(C)ccc1C	-
O=C(NO)c1cccc(C(=O)N/N=C/c2ccc(F)cc2)c1	-
SMILES	EZH2 inh
CCC(=O)Nc1ccc2c(c1)C(=O)N(C)C[C@@H](OC)[C@@H](C)CN(Cc1ccccc1C(=O)O)[C@H](C)CO2	-
O=C(NO)c1cccc(C(=O)N/N=C/c2ccc(O)c(O)c2)c1	94
O=C(Nc1ccc2c(c1)OCO2)N[C@@H]1C=C[C@@H](CC(=O)N2CCN(c3ccccc3)CC2)O[C@@H]1CO	-
CN(C)C(=O)C[C@H]1C[C@@H]2c3cc(N(C)C)ccc3O[C@@H]2[C@@H](CO)O1	-
CO[C@@H]1CN(C)C(=O)c2ccc(NC(=O)NC(C)C)cc2OC[C@@H](C)N(C(=O)CN(C)C)C[C@@H]1C	-
COCC#Cc1ccc2c(c1)O[C@@H](CN(C)CC1CCCCC1)[C@H](C)CN([C@@H](C)CO)S2(=O)=O	-
C[C@@H]1CCCCO[C@H](CN(C)Cc2ccncc2)[C@H](C)CN([C@@H](C)CO)C(=O)c2cc(NC(=O)NC3CCCCC3)ccc2O1	-
O=C(COc1ccccc1[N+](=O)[O-])Nc1ccc(-c2nc3cc(Cl)ccc3o2)cc1	-
Cc1cc(N(CC(=O)Nc2ccccc2C(=O)N2CCOCC2)S(C)(=O)=O)ccc1Br	-
O=C(C[C@@H]1C[C@@H]2c3cc(NC(=O)c4cccnc4)ccc3O[C@@H]2[C@@H](CO)O1)NCc1cccnc1	-
O=C(CCNc1ccc(Cl)c(C(F)(F)F)c1)c1ccccc1	56
O=C(O)CCCCCCC(=O)N/N=C/CCC1CCCCC1	-
C[C@@H]1CN([C@@H](C)CO)C(=O)c2cc(-c3ccncc3)cnc2O[C@@H]1CN(C)C(=O)NC1CCCC1	-
COC(=O)CCCCCCC(=O)N/N=C/c1ccc(-c2ccccc2)c(F)c1	60
COc1ccccc1NC(=O)N(C)C[C@@H]1Oc2cc(Br)ccc2S(=O)(=O)N([C@@H](C)CO)C[C@@H]1C	-
COc1cc(Br)cc(/C=N/NC(=O)c2ccccc2O)c1O	-
Cn1cnc(S(=O)(=O)N[C@@H]2C=C[C@@H](CC(=O)NCC3CCCCC3)O[C@@H]2CO)c1	-
CC(=O)c1c(O)cc(O[C@@H]2O[C@H](CO)[C@@H](O)[C@H](O)[C@H]2O)cc1O	94
CC(C)c1cn(CC[C@H]2CC[C@H](NS(=O)(=O)c3ccc(Cl)cc3)[C@@H](CO)O2)nn1	-
CCOC(=O)N1CCC(=C2c3ccc(Cl)cc3CCc3cccnc32)CC1	-
O=S(=O)(c1ccccc1)c1nc(-c2ccco2)oc1NCC1CCCO1 (centres undefined)	-
Cc1cc(NC(=O)c2cnn3c(C(F)(F)F)cc(-c4cccs4)nc23)n(-c2ccccc2)n1	-
CO[C@@H]1CN(C)C(=O)c2ccc(NS(=O)(=O)c3cccc(F)c3)cc2OC[C@H](C)N(Cc2cc(F)ccc2F)C[C@@H]1C	54
O[C@@H]1[C@@H](O)[C@H](OC/C=C/c2ccccc2)O[C@H](CO[C@@H]2OC[C@H](O)[C@H](O)[C@H]2O)[C@H]1O	89.6
COc1ccc(-c2coc3c(OC)c(O)ccc3c2=O)cc1	-
SMILES	EZH2 inh
COc1ccc(C(C)=O)c(O)c1	-
CC(=O)c1ccc(O[C@@H]2O[C@H](CO)[C@@H](O)[C@H](O)[C@H]2O)c(/C=C/C(C)(C)O)c1	-
Cc1cc2c(cc1O[C@@H]1O[C@H](CO[C@@H]3OC[C@@H](O)[C@H](O)[C@H]3O)[C@@H](O)[C@H](O)[C@H]1O)C(=O)c1ccccc1C2=O	-
O=C(C[C@H]1CC[C@H](NS(=O)(=O)c2ccc(F)cc2)[C@@H](CO)O1)N1CCC(Cc2ccccc2)CC1	-
Fc1ccccc1CSc1nnc(-c2cnccn2)n1Cc1ccco1	-
COc1cc(O)c2c(c1)OC(c1ccc(O)cc1)CC2=O (centres undefined)	-
COCC(=O)Nc1ccc2c(c1)[C@@H]1C[C@@H](CC(=O)OC)O[C@@H](CO)[C@@H]1O2	-
O=C(CCc1ccc(O)cc1)c1c(O)cc(O)cc1O[C@@H]1O[C@H](CO)[C@@H](O)[C@H](O)[C@H]1O	-
C[C@@H]1CN([C@H](C)CO)S(=O)(=O)c2ccc(C3=CCCC3)cc2O[C@@H]1CN(C)C(=O)CC1CC1	-
Cc1noc(C)c1NC(=O)N(C)C[C@H]1Oc2c(cccc2N(C)C)C(=O)N([C@H](C)CO)C[C@@H]1C	-
O=C(CCCN1C(=O)c2ccccc2C1=O)Nc1ccc(Cl)c(C(F)(F)F)c1	-
